Most compounds without a hit are left out; they make up all but 19% or so of the library.
TDP1 cell noCPT: qHTS for Inhibitors of human tyrosyl-DNA phosphodiesterase 1 (TDP1): qHTS in cells in absence of CPT. 420,000 tested, 15% active. Potency, µM (series often up to 46.2 µM), most hits filed as inhibitors. DT40 Tdp1-/- hTDP1 cells, no CPT, ATP luminescence, 48 h; further: nearly all actives have a fitted effect of over 55% in size
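Compound effects on proliferation are scored in DT40 Tdp1-/-;hTDP1 cells in the absence of CPT. ATP levels (CellTiter-Glo luminescence) are recorded after a ≥48 hr, 37 °C incubation.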
TDP1 cell CPT: DT40-hTDP1 cell growth loss with CPT; chicken DT40 Tdp1-/-;hTDP1 cells + 20 nM CPT, ATP luminescence, 48 h; Potency, µM (highest dose often 46.2 µM), most hits filed as inhibitors; 420,000 tested, 12% active; further: nearly all actives have a fitted effect of over 55% in size
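Chicken DT40 Tdp1-/- cells complemented with human TDP1, 400 cells/well, exposed to compounds plus 20 nM camptothecin for at least 48 h at 37 C; viability read as ATP content by CellTiter-Glo luminescence.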
VP16 counter: inhibits Gal4-VP16 luciferase reporter, ROR gamma counter-screen | Potency, µM (highest dose often 53.6 µM), most hits filed as inhibitors | 310,000 tested, 3.5% active | Drosophila S2 Gal4-VP16 UAS-luciferase, luminescence, 20 h | AID 2546;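 further: Gal4-VP16 expression switched on by copper sulfate through the metallothionein promoter; nearly all actives have a fitted effect of over 50% in size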
TDP1 block: TDP1 (human) enzyme inhibition; recombinant TDP1, AlphaScreen DNA substrate cleavage; Potency, µM (top dose mostly 130 µM), usual class: inhibitors; 350,000 tested, 0.28% active; further: nearly all actives have a fitted effect of over 40% in size
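Recombinant human Tdp1 (E. coli-expressed, 1 nM final) preincubated with compounds 15 min at room temperature, then 5'-biotin/3'-phosphotyrosine-FITC DNA substrate (15 nM final) added for 5 min. AlphaScreen beads (10 ug/ml final) added 10 min; cleavage lowers signal.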
RORgamma inh: blocks mouse ROR gamma transcriptional activity | Potency, µM (titrated, usually from 53.6 µM), hits mostly inhibitors | P51450 | 310,000 tested, 5.4% active | Drosophila S2 Gal4-RORgamma UAS-luciferase reporter, 20 h | AID 2551; further: nearly all actives have a fitted effect of over 60% in size
Target sequence (P51450 whole entry, looked up, the tested form may be a part): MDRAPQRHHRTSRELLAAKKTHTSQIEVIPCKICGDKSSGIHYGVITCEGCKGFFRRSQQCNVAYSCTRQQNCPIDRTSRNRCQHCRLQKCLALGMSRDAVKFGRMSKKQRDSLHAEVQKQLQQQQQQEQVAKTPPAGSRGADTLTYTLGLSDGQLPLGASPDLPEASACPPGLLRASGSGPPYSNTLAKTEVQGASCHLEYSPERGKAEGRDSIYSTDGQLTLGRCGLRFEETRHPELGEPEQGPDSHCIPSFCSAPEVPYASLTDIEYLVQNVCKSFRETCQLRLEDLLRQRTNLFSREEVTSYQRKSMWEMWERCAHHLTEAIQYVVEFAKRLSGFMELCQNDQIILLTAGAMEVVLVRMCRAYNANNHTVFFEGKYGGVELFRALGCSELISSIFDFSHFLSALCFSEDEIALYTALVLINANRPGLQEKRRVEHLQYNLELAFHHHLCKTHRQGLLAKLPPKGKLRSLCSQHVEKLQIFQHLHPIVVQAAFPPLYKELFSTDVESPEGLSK
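In this cell-based reporter format, copper sulfate (700 uM final) drives Gal4–ROR gamma fusion expression from a metallothionein promoter in Drosophila Schneider cells; compounds preincubated 1 hr, reporter read after 20 hr at ambient temperature.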
A number is an active result; [ ] = remark or other dose. The call rests on the fitted dose curve; in most records, active means well fitted curve in the direction sought with a large enough effect; inconclusive means small, poorly fitted or top-dose-only effect, or another doubt; inactive means no such curve, though single readings can be large; an effect the other way counts as inactive or inconclusive.

Screening N#CC1=C(S)N=C(N)C(c2nc(-c3ccccc3)cs2)C12CCCC2 (stereo unspecified) returned TDP1 cell noCPT inconclusive, TDP1 cell CPT inconclusive, VP16 counter inactive, TDP1 block inactive and RORgamma inh 10µM.
`Cc1ccc(Nc2nnc(SCC(=O)c3ccc(O)cc3O)s2)cc1` gave TDP1 cell noCPT inconclusive, TDP1 cell CPT inactive, VP16 counter inactive and RORgamma inh inactive.
`CCN(c1ccccc1)S(=O)(=O)c1ccc(Cl)c(C(=O)NCCc2ccc(OC)cc2)c1` gave TDP1 cell noCPT inconclusive, TDP1 cell CPT 18µM, VP16 counter inactive, TDP1 block inactive and RORgamma inh inconclusive.
`O=c1c2cc(O)c(O)cc2oc2cc(O)c(C3OC(CO)C(O)C(O)C3O)c(O)c12` (stereo unspecified) gave TDP1 cell noCPT inactive, TDP1 cell CPT inactive, VP16 counter inactive, TDP1 block inactive and RORgamma inh inactive.
CCOC(=O)c1[nH]c(C)c(C(=O)c2cc(F)ccc2F)c1C was read as TDP1 cell noCPT 0.82µM, TDP1 cell CPT 0.82µM, TDP1 block inactive and RORgamma inh inactive[0.365 µM].
For Cc1ccc(N2C(=O)C(O)(C(F)(F)F)C3=C2CC(C)(C)CC3=O)cc1C (stereo unspecified) the results were TDP1 cell noCPT inactive, TDP1 cell CPT inactive, VP16 counter inactive, TDP1 block inactive and RORgamma inh inactive.
Cc1ccc2nc(-c3ccccc3)cc(C(=O)N(C)CC(=O)Nc3ccccc3Br)c2c1 was read as TDP1 cell noCPT 26µM, TDP1 cell CPT inconclusive and TDP1 block inactive.
For COc1nc(OCC#N)nc(N(C)C)n1 the results were TDP1 cell noCPT inactive, TDP1 cell CPT inactive, VP16 counter inactive, TDP1 block inactive and RORgamma inh inactive.
For COc1ccc(-n2nnc3c(SCC(=O)NCc4ccco4)ncnc32)cc1 the results were TDP1 cell noCPT 2.91µM, TDP1 cell CPT inconclusive, VP16 counter inactive, TDP1 block inactive and RORgamma inh inactive.
For Cc1ccsc1/C=C\C1=NCCCN1C the results were VP16 counter inactive, TDP1 block inactive[21 µM] and RORgamma inh inactive[2.98 µM].
`O=C(COC(=O)CCCC1=NS(=O)(=O)c2ccccc2N1)Nc1ccccc1` gave TDP1 cell noCPT inactive, TDP1 cell CPT inactive, VP16 counter inactive, TDP1 block inactive and RORgamma inh inactive.
Screening CC(C)CCNC(=O)CCCN1C(=O)c2ccccc2Sc2ncccc21 returned TDP1 cell noCPT inconclusive, TDP1 cell CPT 15µM and TDP1 block inactive.
COC(=O)C1=CN(c2cccc(OCc3ccccc3)c2)C(N)=C(C#N)C1c1ccc(-c2ccccc2)cc1 (stereo unspecified) was read as TDP1 cell noCPT inactive and TDP1 cell CPT inactive.
Screening O=C(COC(=O)/C=C/c1ccccc1[N+](=O)[O-])Nc1ccc2[nH]c(=O)[nH]c2c1 returned TDP1 cell noCPT inactive, TDP1 cell CPT inactive and TDP1 block inactive.
Screening CCc1ccc(NC(=O)CC(c2cc(OC)c(OC)c(OC)c2)N2Cc3ccccc3C2=O)cc1 (stereo unspecified) returned TDP1 cell noCPT inactive, TDP1 cell CPT inconclusive and TDP1 block inactive.
Screening Cc1cc(O)cc(O)c1C(=O)OC1(C)C(=O)C=C2C=C(/C=C/CO)OC=C2C1=O (stereo unspecified) returned VP16 counter inactive and RORgamma inh inactive.
COc1ccc(NC(=S)Nc2cc(C)[nH]n2)cc1Cl was read as TDP1 cell noCPT 18µM, TDP1 cell CPT inconclusive, VP16 counter inconclusive, TDP1 block inactive and RORgamma inh inconclusive.
Screening CCCCNc1cc(C)nc(NCc2ccccc2)n1 returned TDP1 cell noCPT 5.8µM, TDP1 cell CPT 9.2µM, VP16 counter 7.1µM, TDP1 block inactive and RORgamma inh inconclusive.

Assay outcomes (PubChem BioAssay)
